# Laboratory results taken from ChEMBL document CHEMBL1157539, “Thousands of chemical starting points for antimalarial lead identification” (Nature, 2010).
# Tested on: Plasmodium falciparum
# Assay: GSK_TCMDC: Inhibition of Plasmodium falciparum 3D7 in whole red blood cells, using parasite LDH activity as an index of growth. Test compounds present at 2uM
# Type: functional
row,Compound,Inhibition [%]
1,O=C(O)C(F)(F)F.O=C1CCCN1CCCNCc1cccc(-c2cccc(-c3nc4cc(C(F)(F)F)ccc4[nH]3)c2)c1,100
2,O=C(Nc1ccc(Cl)cc1F)NC1CCN(CCCCCNC(=O)C2CC2c2ccc(Cl)c(Cl)c2)CC1 (stereo not drawn),100
3,NC1=NC(c2ccccc2)(c2ccccc2)C(=O)N1Cc1ccc(-c2ccncc2)cc1.O=CO,96
4,COc1ccccc1C1CCN(C2CCC(NC(=O)c3cc4ccccc4[nH]3)CC2)CC1 (stereo not drawn),88
5,CCc1c[nH]c2c(N3CCCS3(=O)=O)cc(C(=O)N[C@@H](Cc3ccccc3)[C@H](O)CNC(C)(C)c3cccc(C(F)(F)F)c3)cc12.O=CO,97
6,CCNc1cc(C(=O)N[C@@H](Cc2ccccc2)[C@H](O)CNC(CC)c2cccc(Cl)c2)cc(N2CCCC2=O)c1.Cl (stereo partly drawn),97
7,Cc1[nH]c2ccc(NS(C)(=O)=O)cc2c1C1CCN(CCC2CCN(C(=O)/C=C/c3ccc(Cl)c(Cl)c3)CC2)CC1,100
8,c1ccc2[nH]c(-c3ccc(-c4ccc(CN5CCCCC5)cc4)s3)nc2c1,100
9,CCOC(=O)c1c(CN2CCCC2)n(-c2ccccc2)c2cc(Br)c(O)cc12,83
10,N=C(N)Nc1nc(-c2cccc(NC(=O)NCc3cccc4ccccc34)c2)cs1,100
11,COc1ccc(C2N=C(N)N=C(N)N2OCc2ccccc2)cc1OC.Cl (stereo not drawn),95
12,c1cncc(Oc2ccc(Nc3ccnc4cc(-c5cccc(CN6CCOCC6)c5)ccc34)cc2)c1,100
13,Cc1nc(O)c2c(ccc3ccc(CNc4ccc(C(=O)N[C@@H](CCC(=O)O)C(=O)O)c(F)c4)cc32)n1,96
